Test results: PubChem BioAssay AID1851 (National Center for Advancing Translational Sciences (NCATS), 2009)
Values joined by “and” are separate entries in the source; they are usually repeats but may differ in a detail not shown here. Equal values may be shown once. Hit rate of the full screen: of about 16,000 compounds, about 4,000 (25%) were called active. Not shown: some 26% with an inconclusive outcome. Only a sample is shown. Values without a mark were called inactive. Calls follow the shape of the dose curve; as a rule, active = well fitted curve in the direction sought with a large enough effect; inconclusive = small, poorly fitted or top-dose-only effect, or effect the other way; inactive = no such curve, though single readings can be large or run the other way.
% is scaled to controls: 0 for no effect and ±100 for the full control effect.

These compounds were tested against Cytochrome P450 2C9 (Homo sapiens) (UniProt P11712) (assay: Cytochrome panel assay with activity outcomes). Details: recombinant CYP, pro-luciferin dealkylation, luminescence, p450-cyp2c9; series mostly up to 57.1 µM.
Cytochrome P450 2C9 (Homo sapiens), sequence (P11712 whole entry, looked up): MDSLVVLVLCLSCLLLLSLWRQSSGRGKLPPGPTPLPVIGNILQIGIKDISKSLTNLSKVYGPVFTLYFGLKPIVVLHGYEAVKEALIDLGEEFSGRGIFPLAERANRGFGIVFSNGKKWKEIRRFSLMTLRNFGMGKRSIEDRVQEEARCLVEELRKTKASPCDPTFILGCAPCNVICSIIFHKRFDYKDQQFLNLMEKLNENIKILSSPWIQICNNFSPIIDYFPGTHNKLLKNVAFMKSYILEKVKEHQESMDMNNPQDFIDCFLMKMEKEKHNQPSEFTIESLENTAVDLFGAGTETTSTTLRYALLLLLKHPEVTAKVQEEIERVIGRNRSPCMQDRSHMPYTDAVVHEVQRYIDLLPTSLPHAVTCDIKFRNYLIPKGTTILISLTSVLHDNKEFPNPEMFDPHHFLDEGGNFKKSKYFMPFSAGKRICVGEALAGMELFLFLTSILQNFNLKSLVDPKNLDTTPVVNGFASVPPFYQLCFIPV
In the case of O=C(Nc1cccc(NC(=O)c2ccccc2[N+](=O)[O-])n1)c1ccccc1[N+](=O)[O-], the AC50 is reported as 0.794 µM (active).
In the case of C[C@@H]1Cc2ccccc2N1NC(=O)c1ccc(Cl)c(S(N)=O)c1 (stereo partly specified), the AC50 is reported as “inactive”.
COC(=O)c1sccc1NC(=O)c1cc(-c2cc(C)ccc2C)nc2ccccc12 was tested, and the AC50 was “inactive”.
NC([N-]/N=C/c1ccccn1)=[S]=[Fe].O=S(=O)(O)O was tested, and the activity, negative = inhibition was -29.5% [at 11.4 µM].
CO[C@H]1[C@H](O[C@H]2O[C@@H](C)[C@@H](O[C@@H]3C[C@](C)(O)[C@H](OC(=O)CC(C)C)[C@H](C)O3)[C@@H](N(C)C)[C@@H]2O)[C@@H](CC=O)C[C@@H](C)[C@@H](O)/C=C\C=C/C[C@@H](C)OC(=O)C[C@H]1OC(C)=O was tested, and the AC50 was “inactive”.
O=C(c1cc(-c2ccncc2)nc2ccccc12)N1CCN(c2ccc(N3CCOCC3)nn2)CC1 was tested, and the AC50 was 1.26 µM (active).
In the case of COc1cccc(Nc2ncc3nc(C)c(=O)n(C)c3n2)c1, the AC50 is reported as “inactive”.
With Nc1nc(SCc2ccc([N+](=O)[O-])cc2)c2ncn([C@@H]3O[C@@H](CO)[C@@H](O)[C@H]3O)c2n1 the AC50 was “inactive”.
In the case of COc1ccc(-c2cc(C(F)(F)F)nc(SCc3cccc(C(=O)O)c3)n2)cc1, the AC50 is reported as 7.94 µM (active).
COc1cccc(-c2cc(NCc3ccccc3)ncn2)c1 showed an activity, negative = inhibition of -1.27% [at 2.29 µM].
For COC(=O)c1ccc(N2CCN(CC(=O)c3ccc(-c4ccccc4)cc3)CC2)c([N+](=O)[O-])c1, the AC50 was 5.01 µM (active).
In the case of O=C1C[C@@H](O)[C@@H](O)[C@H]2[C@@H]3C(=O)N(Cc4ccc5c(c4)OCO5)C(=O)[C@@H]3CC[C@H]12, the activity, negative = inhibition is reported as -7.97% [at 11.4 µM] and -24% [at 11.4 µM].
With Cc1noc(NS(=O)(=O)c2ccc(N/C=C\C(=O)c3ccc4c(c3)OCO4)cc2)c1C the AC50 was 14.1 µM (active).
O=C(O)c1ccc(OCc2ccccc2)c(Cl)c1 gave an activity, negative = inhibition of -17.5% [at 11.4 µM].
For Cc1ccccc1Cn1cc(NC(=O)CSc2nc3c(c(C(F)(F)F)n2)CCc2ccccc2-3)cn1, the AC50 was 1.78 µM (active).
With CC(C)NC(=O)N1CCC2(CC1)CCN(C(=O)c1ccncc1)CC2 the AC50 was “inactive”.
With COc1cc(/C=N\Nc2nc3ccccc3[nH]2)cc(OC)c1OC the AC50 was 15.8 µM (active).
For O=S(=O)(c1cnccc1N1CCN(/N=C/c2ccccc2)CC1)N1CCCCC1, the AC50 was 17.8 µM (active).
For CO/N=C(/CNC(=O)c1ccc(Cl)cc1Cl)c1ccc(Cl)cc1, the AC50 was 1.12 µM (active).
Work on N#Cc1cccc(-c2cc(NCc3cccnc3)ncn2)c1 yielded an activity, negative = inhibition of -26.2% [at 2.29 µM].
O=C(Nc1ccc(-n2nncc2-c2ccco2)cc1)c1cc2ccccc2oc1=O was tested, and the AC50 was 2.24 µM (active).
With CN1CCN(c2ncc3nc(-c4cccs4)c(=O)n(-c4ccccc4)c3n2)CC1 the AC50 was “inactive”.
In the case of CC(C)c1cccc2nc3c(c(C(C)(C)C)c12)Cn1c-3cccc1=O, the AC50 is reported as 10 µM (active).
C=C(Br)CN(C)CC(=C)Br gave an activity, negative = inhibition of 2.22% [at 11.4 µM].
In the case of C=CCNC(=O)C1CCN(S(=O)(=O)CC)CC1, the AC50 is reported as “inactive”.
In the case of CCCCN(C)Cc1c(C)[nH]c2ccc(Cl)cc2c1=O, the AC50 is reported as “inactive”.
For CCOC(=O)c1[nH]c(C(=O)O)c(CCN(CC)CC)c1C, the AC50 was “inactive”.
O=c1c(-c2ccccc2)c(O)c2cccc3c2n1CCC3 was tested, and the AC50 was “inactive”.
N#Cc1cccc(-c2cc(NCc3ccccc3)ncn2)c1 showed an activity, negative = inhibition of 10.6% [at 2.29 µM].
Compound Cc1noc(C)c1-c1nc(NCc2cccs2)c2ccccc2n1 has an activity, negative = inhibition of -11.4% [at 2.29 µM].
For Nc1c2c(nc3ccccc13)CCCC2, the AC50 was “inactive”.
In the case of CCOC(=O)c1c(NC(=O)/C=C/c2ccc3c(c2)OCO3)sc(C)c1C, the AC50 is reported as “inactive”.
For CCOC(=O)c1c(O)[nH]c(=O)c(CC)c1C, the activity, negative = inhibition was 4.97% [at 11.4 µM].
In the case of CCn1c(=O)cc(SCC(=O)N2CCN(C(=O)c3ccco3)CC2)c2ccccc21, the AC50 is reported as “inactive”.
Cc1cc(N2CCOCC2)nc2ccc(Cc3ccc4nc(N5CCOCC5)cc(C)c4c3)cc12 was tested, and the AC50 was 3.98 µM (active).
With Cn1c(=O)c2c(ncn2CCO)n(C)c1=O the AC50 was “inactive”.
NCCCNCCCCNCCCN was tested, and the AC50 was “inactive”.
Cc1ccc(S(=O)(=O)n2ccc(-c3cccc(OCc4c(F)cccc4Cl)c3)n2)cc1 was tested, and the AC50 was 1.58 µM (active).
For CC(C)[C@H]1C(=O)C(C(N)=O)=C(O)[C@]2(O)C(=O)C3=C(O)c4c(O)ccc(N(C)C)c4C[C@H]3C[C@@H]12, the AC50 was “inactive”.
For NC(=O)OC[C@H](O)COc1ccc(Cl)cc1, the AC50 was “inactive”.
With CCCCCC1=C2CNC(CCC)(C(=O)OC)C=C2C(C)C1=O (stereo unspecified) the AC50 was 10 µM (active).
With Cc1nn(Cc2ccc(Cl)cc2)c(C)c1NC(=O)CSc1nc2c(c(C(F)(F)F)n1)CCc1ccccc1-2 the AC50 was 1.41 µM (active).
In the case of CCOC(=O)Cn1nnc2c(sc3nc4c(c(-c5ccc(Cl)cc5)c32)CCC4)c1=O, the AC50 is reported as 12.6 µM (active).
COc1cc(CNCc2cccs2)ccc1OCC(N)=O was tested, and the AC50 was “inactive”.
CC(C)(C)[C@@]1(O)CCN2C[C@@H]3c4ccccc4CCc4cccc(c43)[C@@H]2C1 was tested, and the AC50 was 1.58 µM (active).
CCOC(=O)c1oc2ccccc2c1NC(=O)c1ccc(S(=O)(=O)N(C)C)cc1 was tested, and the AC50 was 0.562 µM (active).
For N=C(N)c1ccccc1, the AC50 was “inactive”.
With Cc1cccc(C)c1OC[C@@H](N)C(C)C the AC50 was “inactive”.
With Cc1cccn2c(=O)c(C=NCc3ccco3)c(Nc3ccc(SC(F)F)cc3)nc12 the AC50 was “inactive”.
O=C1NCCCC1C(=O)Nc1ccccc1C(F)(F)F (stereo unspecified) was tested, and the AC50 was “inactive”.
COC(=O)N1CCC2(CCN(Cc3nccs3)CC2)CC1 was tested, and the AC50 was “inactive”.
In the case of O=C(Nc1ccccc1)N1CCC2(CC1)CCN(S(=O)(=O)c1ccccc1)CC2, the AC50 is reported as “inactive”.
With CCC(C)NS(=O)(=O)c1ccc(OCC(=O)NCC2CCCO2)cc1 (stereo unspecified) the AC50 was “inactive”.
Cc1nc(SCC(=O)c2ccc(Cl)s2)c2oc3ccccc3c2n1 was tested, and the AC50 was 0.447 µM (active).
With CCN1CCC[C@@H](OC(=O)C(c2ccccc2)c2ccccc2)C1 the AC50 was “inactive”.
In the case of Cn1c(=O)n(-c2ccc(Cl)cc2)c(=O)c2c3c(sc21)COC(C)(C)C3, the AC50 is reported as 10 µM (active).
